Bioassay records (PubChem)
Shown is part of a subset that was picked to be rich in hits.
Pf Dd2 growth = qHTS Primary assay for Inhibitors of Plasmodium falciparum Dd2 growth in vitro; P. falciparum Dd2 growth, SYBR Green, 72 h; Potency, µM (doses to about 28.9 µM), without a hit: at the top dose activity, negative = inhibition, most hits filed as inhibitors; 4.3% of 120,000 active; AID 1347417, 2020; active = well fitted inhibition curve with a large enough effect;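 also: plate controls were DMSO vehicle for no effect and reference drug for full effect; nearly all actives have a fitted effect of over 65% in size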
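Infected erythrocytes (Dd2, 0.3% parasitemia, 2.5% hematocrit final) are added to compound in RPMI-1640/Albumax II medium, grown 72 h at 37C in low oxygen, then lysed with saponin/Triton-X containing SYBR Green and read by fluorescence.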
Numbers without * were called inactive; i = inactive; [ ] = remark or other dose. Potency is read from the fitted curve at half-maximal effect.

SMILES	Pf Dd2 growth
COc1ccc(CNC(=O)N2CCC(c3noc(-c4ccccc4)n3)C2)cc1 (centres undefined)	7.2%[5.79 µM]
CS(=O)(=O)N1CC[C@@H]2C(=O)NCCCCCCN(Cc3ccncc3)[C@@H]2C1	-6.3%
Cc1ccc(OCC(=O)Nc2ccc3nc(Nc4cccc(Cl)c4)cc(C)c3c2)cc1	35.8%
O=C(C1CCCCC1)N1CC(F)(F)C[C@H]1c1nnc(C2CC2)o1	6.5%
Fc1ccc2oc([C@H]3CCN(CC4CCCCC4)C3)nc2c1	i
Cc1cc2ncc(C(=O)NCc3cccc(F)c3)cn2n1	0.2%[44.1 µM]
O=C1Nc2ccc(-c3ccc4c(c3)OCO4)cc2C(=O)N2CCN(C(=O)C3CCCC3)C[C@@H]12	i
COc1nc2c(cc1CNC(=O)C1(C)CC1)C(=O)N(CCc1ccccn1)C2	-11.2%
O=C(N[C@H]1CCN2C(=O)c3cc(/C=C/c4ccccc4)ccc3NC(=O)[C@H]12)C1CCCC1	-16.7%[44.1 µM]
COc1ncccc1-c1nc(-c2c(C)noc2C)cc2c1cc(C)n2C	i
COCCN1C(=O)c2ccccc2C(C(=O)NCCCc2ccccc2)C12CCCC2 (centres undefined)	11.2µM*
CCOc1ccccc1NC(=O)c1c(NCc2ccc(C)o2)sc2c1CCC(C)C2 (centres undefined)	44.2%
O=C(NCCCn1ccnc1)c1ccc2nc(-c3ccc(F)cc3)cn2c1	-20.8%
COCCC1(C(=O)O)CCCCC(=O)N1 (centres undefined)	31.8%
O=C(NC1CCCCC1)N1Cc2[nH]cnc2C[C@H]1c1nc(-c2ccncc2)no1	12.6µM*
Cc1cc(C)c(CNC(=O)c2nc(-c3ccccc3C)cc3c2ccn3C(C)C)c(=O)[nH]1	-22.4%[44.1 µM]
O=C(c1cc(F)ccc1F)N1CCC[C@H]1c1nc(-c2ccccc2)no1	3.1%
CC(C)c1ccc(S(=O)(=O)c2nnn3c2nc(N2CCOCC2)c2ccccc23)cc1	-28.7%
OCc1cc(CC2(NCc3cc4ccccc4o3)COC2)no1	13.4%[44.1 µM]
O=C1Nc2ccccc2CN(C/C=C/c2ccccc2)C12CCNC2 (centres undefined)	11.2µM*
CCOc1ccccc1CN1CCC2(CCN([S+](=O)([O-])c3cccc(C(F)(F)F)c3)CC2)Oc2ccccc21	8.91µM*
CCOC(=O)N1CCc2c(sc(NCc3sccc3C)c2C(=O)Nc2cc(Cl)ccc2OC)C1	-19.2%
O=C(NCc1ccccc1)N1CC(Oc2ccc(-c3nc(-c4ccccc4)no3)cc2)C1	-0.4%[5.79 µM]
COc1ccc(NC(=O)N2Cc3[nH]cnc3C[C@H]2c2nc(-c3ccc(OC)cc3)no2)cc1	i
CC1(C(=O)N2CCCC(CCc3ccc(F)c(F)c3)C2)CC1 (centres undefined)	i
SMILES	Pf Dd2 growth
COCCNC(=O)c1cc2c(Cl)nc3ccc(C)cc3c2s1	-9.7%
O=C1NCCCCCCN(Cc2ccncc2)[C@@H]2CN(S(=O)(=O)c3cccnc3)CC[C@@H]12	-2.1%
CNC(=O)[C@@H]1CN(C(=O)Cn2nc(C(F)(F)F)cc2C)C[C@H]1c1n[nH]c(C)n1	24.7%
N#Cc1ccc(S(=O)(=O)N2CCCOCCNC(=O)[C@@H]3CCC[C@@H]32)cc1	-5.2%
COc1ccc(-n2nc(C3CCN(CCC(C)C)CC3)[nH]c2=O)cc1	-8.0%
COCC1CN(S(=O)(=O)c2cccs2)CC12CCNCC2 (centres undefined)	29.6%
CCCS(=O)(=O)N1CCCC(C(=O)NCc2ccccc2)CCNC(=O)CC1 (centres undefined)	26.0%
COc1ccc(C(=O)N2CCCC(CN3CCOCC3)CC2)cc1 (centres undefined)	-12.1%
CCN1CCN(C(=O)Cn2cccc(OC)c2=O)CC1(C)C	-9.2%
COC(=O)[C@H](Cc1ccc(OC)cc1)NC(=O)[C@@H]1CN(C(=O)c2cccc(F)c2)CCN1C(C)=O	-5.7%
COc1ccc(C2=C(C(C)=O)Sc3nnc(-c4ccccc4)n3N2C(C)=O)cc1	-12.6%
CN(Cc1cccnc1)C(=O)CCC[C@H]1NC[C@@H]2C[C@H]1CN(Cc1ccccc1)C2	-8.7%
O=C(Nc1cnc(-c2ccc(Cl)cc2)nc1)c1ccccc1F	-21.8%
O=c1c2nc(N3CCC(c4ccccc4)CC3)ccc2ncn1C1CC1	-12.4%[44.1 µM]
CCN1CCN(C(=O)c2ccc3c(c2)N(Cc2ccccc2F)C(=O)c2ccccc2S3=O)CC1 (centres undefined)	0.282µM*
COC(=O)[C@@H]1Cc2c([nH]c3ccccc23)[C@H]2C[C@H](NCCO)C[C@@H](c3ccccc3)N21	i
CNC(=O)[C@H]1C[C@H](Oc2ccccc2)CN1C(=O)c1ccc2ccccc2n1	-21.8%
O=C1NCCOCCN(S(=O)(=O)c2ccccc2)[C@H]2CCC[C@@H]12	20.2%
CCCn1c2ccccc2c2cnn(CC(=O)NC(C)CC)c(=O)c21 (centres undefined)	4.8%
Clc1ccc(CSc2nc(NCCc3ccccc3)c3ccccc3n2)cc1	10µM*
COc1ccc(-c2cc(N3CCCC(NC(=O)c4ccc(F)c(Cl)c4)C3)n[nH]2)cc1 (centres undefined)	-1.7%
CN1CCCCCCN(Cc2ccc3[nH]ccc3c2)[C@H]2CCC[C@H]2C1=O	2µM*
CC(C)c1nc2c(c(-c3ccc(O)cc3)n1)CN(CC1CC1)CC2	i
CCC1=C(C(=O)OC)C(c2cccc(F)c2)N2C(CC(=O)NCc3cccc(F)c3)=CSC2=N1 (centres undefined)	2.51µM*
CC(=O)NC[C@H]1O[C@H](Cc2cc(-c3ccc(F)cc3)on2)CC[C@@H]1O	i
SMILES	Pf Dd2 growth
CC(C)(C)c1[nH]nc2c1C(c1ccnc3ccccc13)CC(=O)N2 (centres undefined)	-11.7%
CCOc1ccccc1C1NC(=O)N(CC(=O)Nc2cc(F)ccc2F)C2=C1C(=O)OC2 (centres undefined)	i
CN(Cc1cccnc1)c1ccc2ncc(Nc3ccc(F)cc3)n2n1	-18.2%[44.1 µM]
CC(=O)N1CCCC(C(=O)N2CCC(Cc3noc(C)n3)CC2)C1 (centres undefined)	25.1%
Cc1ccccc1S(=O)(=O)N1CCC(CCC(=O)NC2CC2)CC1	-10.3%
Cc1noc([C@@H]2CN(C(=O)Cn3c(=O)oc4ccccc43)C[C@H]2C(N)=O)n1	-1.8%
CCc1ccc(NCc2cccn2-c2nnc(N3CCCCCC3)s2)cc1	-15.7%
COc1ccc(N2CCC(N)C2=O)cc1 (centres undefined)	-11.0%
Cc1ccc(C2C=C(c3ccc(F)cc3)Nc3nc(CCCO)nn32)cc1 (centres undefined)	8.91µM*
O=C(Cn1ccn2nc(-c3ccc(F)cc3)c(CO)c2c1=O)N1CCN(c2ccccc2F)CC1	i
COCCOc1ccc2c(n1)CCN(C(=O)c1ccc(OC)cc1OC)C2	-2.2%
O=C(Cc1ccccc1)N1CCC2(CC1)CN(c1ncccn1)CC2CO (centres undefined)	-13.7%
CN1CCCCCCN(C(=O)NCCc2ccccc2)[C@H]2CCC[C@H]2C1=O	-7.5%
